Compound activity as filed in PubChem.
PINK1 modulator = changes PINK1 expression; PINK1 immunofluorescence, high-content cytometry, 24 h; Potency, µM (series often up to 76.6 µM), hits mostly activators; 410,000 compounds, 0.2% hits; AID 624263; active = well fitted activation curve with a large enough effect; inconclusive = small, poorly fitted or top-dose-only effect; cell line not stated here; note: nearly all actives have a fitted effect of over 65% in size
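PINK1 protein level read as immunofluorescence by microplate cytometer in a fixed, stained stable cell line after 24 h exposure to five compound concentrations, with CCCP as control.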
IL1B secr inh = blocks inflammasome-driven IL-1 beta release | THP-1 LPS/ATP IL-1B secretion, AlphaLISA, 16 h; stronger effect = lower value | activity change, % at 57.5 µM | 360,000 compounds, 4.7% hits; in the data active = activity change below about -50%; inconclusive = mostly about -30% to -49%
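THP-1 cells pretreated 1 hr with compounds (up to 57.5 uM final), then stimulated with LPS (250 ng/mL final) plus ATP (1.25 mM final); secreted IL-1B measured by AlphaLISA after 16 hr, decreased signal indicating inhibition.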
ATXN2 expr inh = reduces ATXN2 reporter expression in HEK-293 cells | 360,000 compounds, 0.72% hits | Potency, µM (series often up to 57 µM), actives largely listed as inhibitors | HEK-293 ATXN2-luciferase reporter, luminescence, 24 h; note: nearly all actives have a fitted effect of over 55% in size
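ATXN2-luciferase reporter cells (luciferase flanked by upstream and downstream ATXN2 gene portions) were treated 24 h at 37 °C with compounds at up to 57 uM. SteadyGlo luminescence gave expression; GF-AFC fluorescence gave viability.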
SW480 rereplic = DNA re-replication induction in SW480 cells | SW480 DNA re-replication, Hoechst DNA content imaging, 48 h | Potency, µM (doses to about 46.1 µM), hits mostly activators | 340,000 compounds, 1.8% hits | AID 624297; note: nearly all actives have a fitted effect of over 55% in size
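Quantitative HTS format with DMSO vehicle controls; 48 hr drug incubation at 37 C, then 40 min Hoechst staining and scanning imager measurement at 405 nm excitation.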
MCF10A rereplic = DNA re-replication induction in MCF 10a cells | MCF 10A DNA re-replication, Hoechst nuclear intensity, 48 h | 350,000 compounds, 2.9% hits | Potency, µM (highest dose often 46.1 µM), actives largely listed as activators | AID 624296; note: nearly all actives have a fitted effect of over 50% in size
S2 tox = cell viability loss in ATXN counter-screen; S2 cells (HEK-293 line with an ATXN2-luciferase reporter) viability, CellTiter-Fluor protease fluorescence, 24 h; Potency, µM (series often up to 56.7 µM), hits mostly cytotoxic; 400,000 compounds, 0.49% hits; AID 651635; note: nearly all actives have a fitted effect of over 40% in size
Large screens that a line does not name were inactive. A selection: hits, their analogues and other compounds. The true share with any hit is near 7.1%. Unless noted, calls come from the whole dose curve; as a rule, active = well fitted curve in the direction sought with a large enough effect; inconclusive = small, poorly fitted or top-dose-only effect, or another doubt; inactive = no such curve, though single readings can be large; an effect the other way counts as inactive or inconclusive.

COc1ccc2c(CNCc3ccc(Cl)cc3)c(C(=O)O)n(Cc3ccccc3C)c2c1	none (no result: IL1B secr inh, ATXN2 expr inh, SW480 rereplic, MCF10A rereplic, S2 tox)
COc1cc(C(=O)Nc2ccc(Cl)c(C(F)(F)F)c2)cc(OC)c1OC	IL1B secr inh -84, MCF10A rereplic inconclusive
CCOC(=O)c1c(NC(=O)C(C)Sc2cn(CCNC(=O)c3ccc(OC)c(OC)c3)c3ccccc23)sc2c1CCC2 (centres undefined)	none (no result: IL1B secr inh, SW480 rereplic, MCF10A rereplic)
COCCCNCCCCOc1ccc(OCc2ccccc2)cc1	MCF10A rereplic inconclusive, S2 tox inconclusive (no result: ATXN2 expr inh)
Brc1ccc(-c2nn3c(-c4ccccn4)nnc3s2)o1	IL1B secr inh -51
COc1cc(C)ccc1S(=O)(=O)NC(=O)C1(C)CCN1C(=O)C1(c2ccc(Cl)cc2)CCC1 (centres undefined)	none (no result: SW480 rereplic, MCF10A rereplic)
CCOC(=O)c1cc2c(C)n(-c3ccc(OCC)cc3)c(C)c2ccc1=O	PINK1 modulator inconclusive
CCOC(=O)c1c(-c2ccc(OC)cc2)csc1NC(=O)COc1ccc2c(C)cc(=O)oc2c1	none
COc1ccc(CNC(=O)COC(=O)[C@H](Cc2c[nH]c3ccccc23)NC(=O)c2cccs2)cc1	IL1B secr inh -92.6, MCF10A rereplic inconclusive
O=C1/C(=N\S(=O)(=O)c2cccs2)C([n+]2cccc(Cc3ccccc3)c2)=C([O-])c2ccccc21	ATXN2 expr inh inconclusive, SW480 rereplic 8.2µM, S2 tox inconclusive (no result: IL1B secr inh)
O=c1c2ccccc2c2ccccc2c(=O)n1Cc1ccc2c(c1)OCO2	none (no result: ATXN2 expr inh, SW480 rereplic, MCF10A rereplic)
CC1COC2(CCN(c3nc(=O)c4cc(C(F)(F)F)cc([N+](=O)[O-])c4s3)CC2)O1 (centres undefined)	none (no result: PINK1 modulator, IL1B secr inh, SW480 rereplic, MCF10A rereplic, S2 tox)
O=C(c1ccc2c(c1)N(Cc1ccccc1F)C(=O)c1ccccc1S2(=O)=O)N1CCN(c2ccccn2)CC1	none (no result: IL1B secr inh, SW480 rereplic, MCF10A rereplic)
CCN(CC)c1cc2c(cc1F)c(=O)c(S(=O)(=O)c1ccccc1)cn2Cc1ccccc1	none (no result: IL1B secr inh, ATXN2 expr inh, SW480 rereplic, MCF10A rereplic, S2 tox)
Cc1ccc(NC(=O)CN(C)C(=O)c2ccc(Cl)c([N+](=O)[O-])c2)cc1	IL1B secr inh -85
CCOC(=O)/C=C/C(=O)Nc1ccc(S(=O)(=O)N2CCc3ccccc32)cc1	IL1B secr inh inconclusive, ATXN2 expr inh inconclusive, MCF10A rereplic inconclusive
CN[C@@H]1[C@@H](O[C@H]2O[C@H](CO)[C@@H](N)[C@H](O)[C@H]2O)O[C@H]2C[C@@H](N)[C@@H](O[C@H]3[C@H](O)[C@@H](O)[C@H](N)C[C@@H]3N)O[C@@H]2[C@@H]1O	none (no result: PINK1 modulator, IL1B secr inh, ATXN2 expr inh, SW480 rereplic, MCF10A rereplic)
O=[N+]([O-])c1ccc(N/N=C/c2sc(N3CCOCC3)nc2-c2ccccc2)c(S(=O)(=O)Nc2ccccc2Cl)c1	PINK1 modulator inconclusive, SW480 rereplic 13µM, S2 tox inconclusive (no result: ATXN2 expr inh)
O=C(O)c1cccc(C(=O)Nc2cccc(NC(=O)C3CCCO3)c2)c1 (centres undefined)	ATXN2 expr inh inconclusive, SW480 rereplic inconclusive, MCF10A rereplic inconclusive
N#CC(=C1C=CC(=NO)C(Cl)=C1)c1ccc(Cl)cc1	IL1B secr inh -54, SW480 rereplic inconclusive, MCF10A rereplic inconclusive, S2 tox inconclusive
Cc1cc[n+](C2=C([O-])c3ccccc3C(=O)/C2=N\S(=O)(=O)c2cccs2)cc1C	SW480 rereplic inconclusive, MCF10A rereplic 21µM
Cc1c(C(=O)N2CCOCC2)sc2ncnc(N3CCc4ccccc4C3)c12	none
COc1ccc(NC(=O)Cn2ccc3c(OC)cccc3c2=O)cc1	S2 tox inconclusive
CCN1C(=NCc2cccc(Cl)c2)N[C@@H](c2cccc(F)c2)C(C(=O)OC)=C1C	IL1B secr inh -69.7, ATXN2 expr inh inconclusive, SW480 rereplic inconclusive, S2 tox inconclusive
CCOC(=O)c1ccc(NC(=O)CCCc2nc(-c3ccccc3Cl)no2)cc1	none (no result: IL1B secr inh, SW480 rereplic, MCF10A rereplic)
Cc1ccc(-c2noc(-c3ccc(NCC4CCCO4)c([N+](=O)[O-])c3)n2)cc1 (centres undefined)	none (no result: IL1B secr inh, SW480 rereplic, MCF10A rereplic)
Clc1cccc(N2CCN(CCCN3CCN(c4ccccc4)CC3)CC2)c1	IL1B secr inh -53, ATXN2 expr inh inconclusive, SW480 rereplic inconclusive, MCF10A rereplic inconclusive, S2 tox inconclusive
Cn1cccc([N+](=O)[O-])c1=O	none (no result: ATXN2 expr inh, SW480 rereplic, MCF10A rereplic)
Cn1nc(-c2ccc(Cl)cc2)cc1NC(=O)Nc1ccccc1	none
Cc1ccc(Nc2nc(N)c([N+](=O)[O-])c(N3CCC(C)CC3)n2)cc1C	PINK1 modulator inconclusive, IL1B secr inh -80, ATXN2 expr inh inconclusive, SW480 rereplic inconclusive, S2 tox inconclusive
CCOC(=O)c1nn(-c2cccc(Cl)c2)c2nc(CC(C)C)c(C#N)c(=O)n12	MCF10A rereplic 23µM
CCOc1ccc(S(=O)(=O)N2Cc3ccccc3CC2C(=O)Nc2ccc(NC(C)=O)cc2)cc1 (centres undefined)	none (no result: IL1B secr inh, SW480 rereplic, MCF10A rereplic)
